The record followed here is PubChem BioAssay (NCATS).

Inconclusive results are not listed. Where a call stands in place of a potency, no number is given. More than one record can exist for a structure, and the calls need not agree. Active and inactive are the calls of the source. The call rests on the fitted dose curve; in most records, active means well fitted curve in the direction sought with a large enough effect; inconclusive means small, poorly fitted or top-dose-only effect, or another doubt; inactive means no such curve, though single readings can be large; an effect the other way counts as inactive or inconclusive.

In test [1] the target is Tyrosine-protein kinase Yes (Homo sapiens) (UniProt P07947). Nature of the test: qHTS for small molecule inhibitors of Yes1 kinase: Primary Screen (AID 686947). Further: nearly all actives have a fitted effect of over 60% in size. Further: potency means the concentration at half of the fitted maximal effect. In a few lines:
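ADP-Glo luminescence reports ADP formed by 4 nM Yes1 phosphorylating poly(E4Y) (0.3 mg/mL) with 0.1 mM ATP for 60 min at room temperature, following 20 min compound preincubation; normalised between DMSO wells with and without enzyme.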

Test [2] can be described thus: qHTS for small molecule inhibitors of Yes1 kinase: Counter Assay (AID 686950).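 Further: no kinase present so only ADP-Glo detection of a fixed ADP amount is tested; luminescence from ADP-Glo reporting ADP in a fixed ATP and ADP mixture; series mostly up to about 77 µM.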 The method in brief: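 ADP-Glo luminescence read after a 60 min room-temperature incubation of compound with an ATP/ADP mix (0.08 mM/0.02 mM) and no kinase, following a 20 min compound preincubation. Signal scaled between ATP+ADP (max) and 0.1 mM ATP-only (min) wells; Tris pH 7.5, Mg2+, DTT.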
In general terms: In qHTS, concentration-response curves come from the screen itself.

Chain of Tyrosine-protein kinase Yes (Homo sapiens) (P07947 whole entry, looked up): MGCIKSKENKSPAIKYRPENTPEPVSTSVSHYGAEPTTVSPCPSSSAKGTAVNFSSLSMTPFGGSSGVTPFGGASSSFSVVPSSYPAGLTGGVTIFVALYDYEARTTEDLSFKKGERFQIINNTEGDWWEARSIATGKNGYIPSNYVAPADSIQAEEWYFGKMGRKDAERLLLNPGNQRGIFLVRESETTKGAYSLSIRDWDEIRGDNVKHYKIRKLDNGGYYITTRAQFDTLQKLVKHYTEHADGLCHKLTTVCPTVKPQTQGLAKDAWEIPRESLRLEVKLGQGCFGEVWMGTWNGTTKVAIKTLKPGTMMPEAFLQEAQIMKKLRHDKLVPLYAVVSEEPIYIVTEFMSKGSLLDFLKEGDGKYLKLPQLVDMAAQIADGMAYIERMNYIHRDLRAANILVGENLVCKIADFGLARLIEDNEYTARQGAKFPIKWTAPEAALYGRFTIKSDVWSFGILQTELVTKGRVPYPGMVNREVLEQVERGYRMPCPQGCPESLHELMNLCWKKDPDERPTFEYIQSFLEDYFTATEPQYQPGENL

For the molecule `Nc1ncnc2occ(-c3ccc(NC(=O)Nc4cc(C(F)(F)F)ccc4F)cc3)c12`, the Potency in test [1] was 2.07 µM (active) and inactive. Besides, in test [2], the call was inactive.

In the case of `Fc1ccc(-c2ncn(C3CCNCC3)c2-c2ccnc(Oc3ccc(F)c(F)c3)n2)cc1`, the Potency result in test [1] is “inactive”. In addition, the molecule was called inactive in test [2].

As for `COc1cc2ncnc(Nc3ccc(C)c(O)c3)c2cc1OC`, in test [1], the Potency was 0.164 µM (active). Besides, the molecule was classed as inactive in test [2].

Consider `Fc1cccc(COc2ccc(Nc3ncnc4sc(-c5ccco5)cc34)cc2Cl)c1`, for which, in test [1], the Potency result was “inactive”. Besides, in test [2], the outcome was inactive.

In the case of `COc1c(C(N)=O)cc(-c2ccc(Cl)cc2)cc1-c1ccc(S(N)(=O)=O)cc1`, in test [1], the Potency is 10.4 µM (active). Also, the molecule was classed as inactive in test [2].

As for `Cc1ccc(C(=O)NC2CC2)cc1-c1ccc2[nH]ncc2c1`, in test [1], the Potency entry was “inactive”. Besides, the outcome in test [2] was inactive.

In the case of `COc1ccc2c(-c3ccnc(Nc4cccc(OC(F)(F)F)c4)n3)cnn2n1`, in test [1], the Potency was 26 µM (active). Further, in test [2], the molecule was classed as inactive.

Regarding `CN1CCC(C(=O)Nc2n[nH]c3nnc(-c4ccccc4)cc23)CC1`, the Potency in test [1] is 13 µM (active). Moreover, the result in test [2] was inactive.

`COc1cc(C=NNc2ncnc3c2cnn3Cc2ccccc2)ccc1O`: the Potency in test [1] is 0.116 µM (active). The result in test [2] was inactive.

For the molecule `COc1cc2c(cc1Nc1nc(Nc3ccsc3C(N)=O)c3cc[nH]c3n1)N(C(=O)CN(C)C)CCC2`, in test [1], the Potency result was “inactive”. The molecule was classed as inactive in test [2].

For `O=C(Nc1n[nH]c2cc(-c3cc(F)ccc3F)ccc12)C1CC1`, the Potency in test [1] is 26 µM (active). For the same molecule, the result in test [2] was inactive.

Turning to `Cc1ccc(C(=O)NC2CCCCC2)cc1-c1ccc(C(=O)NCC2CC2)cc1`, the Potency entry in test [1] is “inactive”. Also, the call in test [2] was inactive.

Turning to `O=C(Nc1n[nH]c2nc(-c3ccco3)c(Br)cc12)C1CC1`, the Potency in test [1] is 8.23 µM (active). In test [2], the outcome was inactive.

For `CCn1c(-c2nonc2N)nc2c(C#CCN)ncc(OCCCN)c21`, the Potency entry in test [1] was “inactive”. In test [2], the molecule was classed as inactive.

With `CNC(=O)c1cncc(C=Cc2c(Cl)cccc2Cl)c1`, the Potency in test [1] is 0.823 µM (active). In test [2], the outcome was inactive.

As to `CC1=C(C(=O)Nc2ccc3[nH]ncc3c2)C(c2ccc(F)cc2)NC(=O)N1` (stereo unspecified), the Potency in test [1] was 26 µM (active). The molecule was classed as inactive in test [2].

As for `CCn1c(-c2nonc2N)nc2ccncc21`, in test [1], the Potency entry was “inactive”. In addition, the molecule was classed as inactive in test [2].

`CCn1c(-c2nonc2N)nc2c(C#CC(C)(C)O)nc(CN3CCCC3)cc21`: the Potency in test [1] was 23.2 µM (active). Also, the result in test [2] was inactive.
